± gives the standard deviation of the averaged measurements.

What all share (conditions): concentration: 10 µM; 24 h
For test [1], the system named is HCC1569. Put plainly: cell number relative to DMSO (% of DMSO); higher = more cells (less growth inhibition / toxicity). In outline: (§1)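 H1.0 nuclear intensity or cell number is stated as percent of the plate control, based on the median of replicates, and HCC1569 values were smoothed for positional effects. These came from HCC1569 and TDF cells treated with compounds at 10 µM for 24 h at 37 °C in triplicate, then fixed in 3.7% formaldehyde and stained with a rabbit anti-H1.0 antibody, an AlexaFluor 647 secondary and DAPI.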

Test [2] deals with TDF. The test is described as above. Summed up: as §1
Test [3] has as its system TDF. The experiment in a line: H1.0 immunofluorescence intensity relative to DMSO (% of DMSO); higher = stronger H1.0 induction, active = 120 or more. Summed up:
as §1

Test [4] concerns HCC1569. The experiment in a line: H1.0 immunofluorescence intensity relative to DMSO (% of DMSO); higher = stronger H1.0 induction, active = 140 or more. Summed up: as §1
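For H1.0 immunofluorescence intensity relative to DMSO in this document: TDF is a line of transformed human dermal fibroblasts of mesenchymal origin.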
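For cell number relative to DMSO in this document: TDF denotes transformed human dermal fibroblasts of mesenchymal origin.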

Regarding `COC(=O)C(Cc1ccc(OCCn2c(=O)sc3cc(C(=O)c4ccccc4)ccc32)cc1)C(=O)OC`, the cell number with HCC1569 [1] came to 102; with TDF [2], 91.8. In addition, the H1.0 immunofluorescence intensity in the test with TDF [3] was 93.3 (inactive); in the test with HCC1569 [4], 105 (inactive).

As for `CC(=O)C1(O)CCC2C3CCC4=CC(=O)CCC4(C)C3CCC21C` (stereo not drawn) [17- Hydroxyprogesterone], the cell number in the test on HCC1569 [1] was 104; in the test on TDF [2], 96. Besides, the H1.0 immunofluorescence intensity with TDF [3] was 94 (inactive); in the test with HCC1569 [4] it was 104 (inactive).

For the compound `O=C(O)/C=C/c1ccc(O)c(O)c1` [Caffeic acid], the cell number in the test with HCC1569 [1] was 98.5 ± 1.5; with TDF [2], 99.8 ± 4.1. The H1.0 immunofluorescence intensity in the test with TDF [3] is 94.5 (inactive); with HCC1569 [4], 96.2 (inactive).

As to `Cn1c(=O)c2c(ncn2Cc2ccc(C(C)(C)C)cc2)n(C)c1=O`, the figures for the cell number in the test with HCC1569 [1] and with TDF [2] were 81.6 and 71.4, respectively. Moreover, the H1.0 immunofluorescence intensity with TDF [3] was 106 (inactive); with HCC1569 [4] it was 154 (active).

Turning to `N#CC(=Cc1ccc(O)c(O)c1)C(=O)NCCCc1ccccc1` [Tyrphostin AG 555], the cell number in the test with HCC1569 [1] came to 79.8; in the test on TDF [2], 90.7. The values for the H1.0 immunofluorescence intensity with TDF [3] and with HCC1569 [4] were 88.6 (inactive) and 107 (inactive), respectively.

For the compound `CC(C)n1cnc2c(NCc3ccccc3)nc(NCCCO)nc21` [Bohemine], the values for the cell number in the test with HCC1569 [1] and in the test on TDF [2] were 91.4 and 87.5, respectively. Further, the figures for the H1.0 immunofluorescence intensity in the test on TDF [3] and in the test on HCC1569 [4] were 100 (inactive) and 106 (inactive), respectively.

As to `CCC1(O)CC2CN(CCc3c([nH]c4ccccc34)C(C(=O)OC)(c3cc4c(cc3OC)N(C)C3C(O)(C(=O)OC)C(OC(C)=O)C5(CC)C=CCN6CCC43C65)C2)C1.O=S(=O)(O)O` (stereo not drawn) [Vinblastine sulfate salt], the cell number with HCC1569 [1] was determined as 48.9; with TDF [2], 16.8. Moreover, the H1.0 immunofluorescence intensity is 152 (active) in the test with TDF [3] and 132 (inactive) with HCC1569 [4].

As for `C[N+](C)(C)C(Cc1c[nH]c(=S)[nH]1)C(=O)[O-]` (stereo not drawn) [Ergothioneine], the cell number with HCC1569 [1] is 100; in the test with TDF [2], 103. Further, the H1.0 immunofluorescence intensity with TDF [3] is 101 (inactive); with HCC1569 [4], 99.9 (inactive).

Turning to `O=C(C=Cc1ccc(O)c(O)c1)c1ccc(O)cc1O` [Butein], the figures for the cell number with HCC1569 [1] and in the test on TDF [2] were 74.3 and 89.2, respectively. In addition, the figures for the H1.0 immunofluorescence intensity in the test on TDF [3] and in the test with HCC1569 [4] were 94.3 (inactive) and 133 (inactive), respectively.

In the case of `CCN1CCCC1CNC(=O)c1cc(S(N)(=O)=O)ccc1OC` (racemic), the cell number in the test on HCC1569 [1] is 106; with TDF [2], 118. In addition, the H1.0 immunofluorescence intensity in the test on TDF [3] was 98.8 (inactive); with HCC1569 [4], 99.3 (inactive).

With `CCCCCC=CC=C1C(=O)C=CC1CC=CCCCC(=O)O` (stereo not drawn) [15d-Prostaglandin J2], the cell number was found to be 98.9 with HCC1569 [1] and 102 in the test with TDF [2]. Also, the results for the H1.0 immunofluorescence intensity in the test on TDF [3] and with HCC1569 [4] were 97.5 (inactive) and 104 (inactive), respectively.

`OC(CS)C(O)CS` (stereo not drawn): the cell number with HCC1569 [1] was 103; in the test on TDF [2] it was 104. In addition, the values for the H1.0 immunofluorescence intensity in the test with TDF [3] and in the test on HCC1569 [4] were 93.7 (inactive) and 102 (inactive), respectively.

As to `OC[C@H]1NC[C@@H](O)[C@@H]1O` [1,4-Dideoxy-1,4-imino-D-arabinitol], the cell number amounted to 105 in the test on HCC1569 [1] and 97.9 in the test with TDF [2]. The H1.0 immunofluorescence intensity in the test on TDF [3] was 88.6 (inactive); in the test on HCC1569 [4], 90.4 (inactive).

For the compound `N#CC(=Cc1ccc(O)c(O)c1)C(=O)NCc1ccccc1`, the cell number in the test with HCC1569 [1] came to 95.2; with TDF [2], 96. In addition, the values for the H1.0 immunofluorescence intensity in the test on TDF [3] and with HCC1569 [4] were 91.1 (inactive) and 121 (inactive), respectively.

As for `CCCCCCCCCCCCCCCC(=O)NCCO` [Palmitylethanolamide], the results for the cell number with HCC1569 [1] and in the test with TDF [2] were 99.8 and 104, respectively. Also, the H1.0 immunofluorescence intensity is 96.8 (inactive) in the test with TDF [3] and 95.5 (inactive) in the test with HCC1569 [4].

For the compound `COc1cccc(OC)c1OCCNCC1COc2ccccc2O1.Cl` (stereo not drawn) [WB-4101 hydrochloride], the figures for the cell number in the test with HCC1569 [1] and in the test on TDF [2] were 102 and 101, respectively. Besides, the H1.0 immunofluorescence intensity in the test with TDF [3] was 93.7 (inactive); in the test on HCC1569 [4], 93.3 (inactive).

With `CCCC(=O)NCCc1c2n(c3ccc(OC)cc13)Cc1ccccc1-2`, the cell number in the test on HCC1569 [1] came out at 92.4; with TDF [2] it was 99.3. The H1.0 immunofluorescence intensity with TDF [3] is 97.1 (inactive); in the test with HCC1569 [4], 108 (inactive).

Consider `Cl.Nc1cc(Nc2ccc(S(N)(=O)=O)cc2)ncn1`, for which the cell number in the test on HCC1569 [1] was determined as 100; in the test on TDF [2] it was 93.3. Besides, the H1.0 immunofluorescence intensity with TDF [3] is 98.4 (inactive); in the test on HCC1569 [4], 102 (inactive).

As to `CCCCCC=CCC=CCC=CCC=CCCCC(=O)C(F)(F)F`, the cell number was 104 in the test with HCC1569 [1] and 96.7 with TDF [2]. Further, the values for the H1.0 immunofluorescence intensity in the test with TDF [3] and in the test with HCC1569 [4] were 95.3 (inactive) and 95.1 (inactive), respectively.

Regarding `O=C(O)C=CC(=O)O.c1cnc(N2CCN(Cc3ccc4c(c3)OCO4)CC2)nc1` [Piribedil maleate], the cell number turned out to be 101 in the test with HCC1569 [1] and 116 in the test on TDF [2]. Also, the results for the H1.0 immunofluorescence intensity with TDF [3] and in the test with HCC1569 [4] were 93.8 (inactive) and 79.7 (inactive), respectively.

Consider `Nc1ccc(-c2cccc3c(=O)cc(N4CCOCC4)oc23)cc1`, for which the cell number with HCC1569 [1] was 78.1; with TDF [2], 99.3. The H1.0 immunofluorescence intensity with TDF [3] was 82.5 (inactive); in the test on HCC1569 [4], 156 (active).

Take `O=C1N=c2ccccc2=C1c1[nH]c2ccccc2c1NOCCC(O)CO` (stereo not drawn) [Indirubin Derivative E804]: the cell number with HCC1569 [1] amounted to 60.8; with TDF [2], 62.7. Further, the H1.0 immunofluorescence intensity in the test on TDF [3] is 102 (inactive); in the test with HCC1569 [4] it was 167 (active).

`COc1ccc(C(C)=O)c(O)c1` [Paeonol]: the cell number with HCC1569 [1] came to 99; with TDF [2], 102. For the same compound, the H1.0 immunofluorescence intensity in the test on TDF [3] was 92.9 (inactive); with HCC1569 [4] it was 101 (inactive).

Regarding `Cc1[nH]c(=O)c(C#N)cc1-c1ccncc1` [Milrinone], the results for the cell number in the test on HCC1569 [1] and in the test with TDF [2] were 103 ± 3.6 and 108 ± 13, respectively. The H1.0 immunofluorescence intensity in the test with TDF [3] is 92.3 (inactive); with HCC1569 [4], 103 (inactive).

In the case of `CSC(=N)N.CSC(=N)N.O=S(=O)(O)O` [S-Methylisothiourea hemisulfate], the cell number in the test with HCC1569 [1] was found to be 103; with TDF [2] it was 98.6. The H1.0 immunofluorescence intensity was 93.5 (inactive) in the test with TDF [3] and 96.7 (inactive) with HCC1569 [4].

Regarding `Cc1nc(C)c(C)nc1C` [Tetramethylpyrazine], the cell number is 106 in the test with HCC1569 [1] and 108 in the test with TDF [2]. The H1.0 immunofluorescence intensity was 92.9 (inactive) with TDF [3] and 94.2 (inactive) with HCC1569 [4].

For `O=S(=O)(NCc1ccccn1)c1ccc(Br)c2ccccc12` [4-bromo-N-(2-pyridinylmethyl)-1-naphthalenesulfonamide], the cell number was found to be 99.1 in the test with HCC1569 [1] and 99.2 with TDF [2]. Also, the H1.0 immunofluorescence intensity in the test on TDF [3] was 96.2 (inactive); with HCC1569 [4], 107 (inactive).

The values above are taken from the supplement of paper PMC7156485.
